The nature of test [1]: antimalarial activity against Dd2 strain (AID 2302;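 active = growth inhibition above 50% at the single 2 µM test dose, taken to imply half-maximal potency below 2 µM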;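 also: 0% = DMSO untreated growth and 100% = chloroquine plus artemisinin killed control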). The conditions noted are these: P. falciparum Dd2 in RBCs, LDH growth readout, 72 h; at 2 µM; active compounds read high.
Test [2] in a line: HepG2 cytotoxicity, primary screen, cytotoxicity control for P. falciparum antimalarial project, cell-based, ATP luminescence (AID 2303;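 active = inhibition above 50%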;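 also: 0% = DMSO wells and 100% = digitonin-killed cells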). The conditions noted are these: HepG2 viability, 24-48 h, at 10 µM, active compounds read high.
Test [3] concerns the target L-lactate dehydrogenase (Plasmodium falciparum (isolate CDC / Honduras)) (UniProt Q27743). The test is described as follows: PfLDH activity inhibition – cell lysate, 3D7 strain, counter-screen for P. falciparum growth inhibition project (AID 2304).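 Also: 0% = vehicle and 100% = reference inhibitor.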 The note with it: P. falciparum 3D7 crude extract, LDH APAD/NBT absorbance; at 2 µM; active compounds read high. On the technique in general: A counterscreen serves to expose hits that act by an unwanted route or on another target.

Test [4] in a line: inhibition of 3D7 malaria parasite growth – strain 3D7 (AID 2306).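 Also: 0% = DMSO wells and 100% = chloroquine plus artemisinin control wells.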 The conditions noted are these: P. falciparum 3D7 erythrocytic growth, LDH absorbance, 72 h; at 2 µM; active compounds read high.
Test [5] has as its target Calcium-dependent protein kinase 1 (Plasmodium falciparum (isolate 3D7)) (UniProt P62344). The test is described as follows: PfCDPK1 kinase inhibitors, biochemical, TCAMS library (AID 1159585; cut-off not given, nearly all actives have IC50 up to about 0.98 µM;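 also: inhibitors leave more ATP so luminescence rises with inhibition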). The conditions noted are these: recombinant PfCDPK1, Kinase-Glo ATP depletion luminescence.
Test [6] concerns the target Plasmodium falciparum protein kinase 6 (PK6, PF3D7_1337100) (UniProt Q8IDW1). The test can be described thus: PfPK6 kinase inhibitors, biochemical, TCAMS library (AID 1159586). The conditions noted are these: recombinant PfPK6, Kinase-Glo ATP depletion luminescence. For orientation: Kinase-Glo measures the ATP left after a reaction by luminescence.
In test [7] the target is Protein kinase 7 (PK7), Plasmodium falciparum 3D7 (PF3D7_0213400) (UniProt Q7YTF7). The test can be described thus: inhibition of Plasmodium PK7 catalytic activity – biochemical, TCAMS antimalarial set, Kinase-Glo luminescence (AID 1159587). The conditions noted are these: recombinant PfPK7, Kinase-Glo ATP depletion luminescence.
Protein kinase 7 (PK7), Plasmodium falciparum 3D7 (PF3D7_0213400), sequence (Q7YTF7 1-343): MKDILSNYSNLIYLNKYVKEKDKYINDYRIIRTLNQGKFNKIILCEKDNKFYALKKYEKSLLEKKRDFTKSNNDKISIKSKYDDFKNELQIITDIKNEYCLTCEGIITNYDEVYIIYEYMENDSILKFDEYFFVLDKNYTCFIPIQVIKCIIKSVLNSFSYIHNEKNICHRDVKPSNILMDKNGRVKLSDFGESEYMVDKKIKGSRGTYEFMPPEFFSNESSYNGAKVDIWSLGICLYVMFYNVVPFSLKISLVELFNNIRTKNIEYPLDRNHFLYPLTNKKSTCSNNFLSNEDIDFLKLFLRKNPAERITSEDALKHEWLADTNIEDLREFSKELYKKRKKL
Test [8] deals with Calcium-dependent protein kinase 4 (Plasmodium falciparum (isolate 3D7)) (UniProt Q8IBS5). The test is described as follows: PfCDPK4 kinase inhibitors, biochemical, TCAMS library (AID 1159588; cut-off not given, nearly all actives have IC50 up to about 0.91 µM). The note with it: recombinant PfCDPK4, Kinase-Glo ATP depletion luminescence.
Calcium-dependent protein kinase 4 (Plasmodium falciparum (isolate 3D7)), sequence (Q8IBS5 whole entry, looked up): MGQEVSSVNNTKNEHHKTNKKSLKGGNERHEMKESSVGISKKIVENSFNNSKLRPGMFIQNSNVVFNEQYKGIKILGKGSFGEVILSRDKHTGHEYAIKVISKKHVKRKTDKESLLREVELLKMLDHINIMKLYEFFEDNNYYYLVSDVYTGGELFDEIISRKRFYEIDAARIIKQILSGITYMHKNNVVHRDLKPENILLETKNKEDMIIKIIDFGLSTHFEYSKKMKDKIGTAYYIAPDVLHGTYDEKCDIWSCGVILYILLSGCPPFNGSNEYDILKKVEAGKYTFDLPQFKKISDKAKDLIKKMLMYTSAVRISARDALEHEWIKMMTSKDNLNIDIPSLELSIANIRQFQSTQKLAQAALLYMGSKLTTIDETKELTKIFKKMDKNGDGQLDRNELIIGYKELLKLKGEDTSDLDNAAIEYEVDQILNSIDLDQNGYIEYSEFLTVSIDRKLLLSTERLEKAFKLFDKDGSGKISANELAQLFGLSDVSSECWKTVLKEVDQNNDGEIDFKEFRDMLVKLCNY

Among the data in PubChem BioAssay are growth inhibition, inhibition and outcome values, retold here.

Values without a mark were called inactive. For some of these results: Potency and affinity values are given separately. Active and inactive are the calls of the source. Unless noted, no rule for the calls is given here.

Calcium-dependent protein kinase 1 (Plasmodium falciparum (isolate 3D7)), sequence (P62344 whole entry, looked up): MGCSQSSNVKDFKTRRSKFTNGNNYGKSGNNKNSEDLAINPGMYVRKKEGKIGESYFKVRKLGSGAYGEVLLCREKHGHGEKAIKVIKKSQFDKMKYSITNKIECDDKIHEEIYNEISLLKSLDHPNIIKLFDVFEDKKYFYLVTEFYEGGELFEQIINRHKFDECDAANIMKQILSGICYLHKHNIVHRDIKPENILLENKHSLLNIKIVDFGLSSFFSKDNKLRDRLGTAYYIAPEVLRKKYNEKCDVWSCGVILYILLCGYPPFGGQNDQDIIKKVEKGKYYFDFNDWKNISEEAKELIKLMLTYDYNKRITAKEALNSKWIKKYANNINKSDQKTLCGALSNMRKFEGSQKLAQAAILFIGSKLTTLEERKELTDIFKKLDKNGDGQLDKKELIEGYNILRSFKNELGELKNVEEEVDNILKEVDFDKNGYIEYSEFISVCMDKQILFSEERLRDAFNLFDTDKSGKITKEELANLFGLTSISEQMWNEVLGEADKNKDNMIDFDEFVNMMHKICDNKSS
L-lactate dehydrogenase (Plasmodium falciparum (isolate CDC / Honduras)), sequence (Q27743 whole entry, looked up): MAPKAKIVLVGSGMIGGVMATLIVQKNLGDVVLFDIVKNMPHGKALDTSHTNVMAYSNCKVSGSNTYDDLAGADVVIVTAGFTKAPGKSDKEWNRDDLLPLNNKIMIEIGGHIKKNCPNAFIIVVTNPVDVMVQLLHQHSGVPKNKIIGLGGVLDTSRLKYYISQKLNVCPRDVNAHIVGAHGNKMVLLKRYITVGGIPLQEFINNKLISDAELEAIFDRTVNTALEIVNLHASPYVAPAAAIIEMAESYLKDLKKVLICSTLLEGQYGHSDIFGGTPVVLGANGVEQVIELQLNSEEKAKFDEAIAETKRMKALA
Plasmodium falciparum protein kinase 6 (PK6, PF3D7_1337100), sequence (Q8IDW1 1-305): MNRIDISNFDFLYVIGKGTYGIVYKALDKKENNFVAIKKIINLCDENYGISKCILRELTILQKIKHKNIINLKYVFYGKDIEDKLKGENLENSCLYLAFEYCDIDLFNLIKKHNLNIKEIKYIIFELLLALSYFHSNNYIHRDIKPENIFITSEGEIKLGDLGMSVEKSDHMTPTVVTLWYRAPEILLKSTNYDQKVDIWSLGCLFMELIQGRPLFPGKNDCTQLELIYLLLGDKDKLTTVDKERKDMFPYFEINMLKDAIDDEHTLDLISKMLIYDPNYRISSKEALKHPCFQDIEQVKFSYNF

As to `FC(F)(F)c1cccc(Nc2nc(-n3ccnc3)nc(-n3ccnc3)n2)c1`, the figures for the growth inhibition in test [1] and in test [4] were 9% and 97% (active), respectively. The inhibition in test [2] is 5%; in test [3], 1%. Also, the outcome in test [5], in test [6], in test [7] and in test [8] was inactive.
As for `NC(Cc1cccc(I)c1)C(=O)NCC1CCCO1` (stereo not given), the growth inhibition in test [1] is 50% (active); in test [4], 98% (active). Moreover, the inhibition in test [2] is 52% (active); in test [3] it was 1%. The result in test [5], in test [6], in test [7] and in test [8] was inactive.
For the molecule `CC(C)(C)OC(=O)n1cc(C2CCN(CCCC34CCCc5cccc(c53)NC4=O)CC2)c2ccncc21` (stereo not given), the growth inhibition in test [1] is -2%; in test [4], 92% (active). The inhibition in test [2] is 20%; in test [3], -5%. Further, the outcome in test [5], in test [6], in test [7] and in test [8] was inactive.
For the molecule `Cc1cc(-c2cc(Cl)ccc2Cl)no1`, the growth inhibition in test [1] was 97% (active); in test [4] it was 96% (active). Moreover, the inhibition in test [2] was 36%; in test [3], -8%. Besides, the result in test [5], in test [6], in test [7] and in test [8] was inactive.
For the molecule `CC(C)[C@@H]1c2ccc(O)cc2C[C@H]2C(=O)N(C3CCCCC3)C(=O)N21`, the growth inhibition was 88% (active) in test [1] and 95% (active) in test [4]. Besides, the inhibition in test [2] was 2%; in test [3] it was 0%. For the same molecule, the result in test [5], in test [6], in test [7] and in test [8] was inactive.
Consider `CCC(Cc1ccccc1)c1cc(O)c(Cc2ccc(-c3ccccc3)cc2)c(=O)o1` (stereo not given), for which the growth inhibition in test [1] was -3%; in test [4], 89% (active). In addition, the inhibition was 3% in test [2] and -1% in test [3]. Further, the outcome in test [5], in test [6], in test [7] and in test [8] was inactive.
`COc1cccc(COCC(O)CN(CCc2ccccn2)C(=O)c2ccccc2F)c1` (stereo not given): the growth inhibition in test [1] is 30%; in test [4], 97% (active). Further, the inhibition in test [2] was 61% (active); in test [3], -1%. For the same molecule, the result in test [5], in test [6], in test [7] and in test [8] was inactive.
Turning to `O=C(/C=C/c1ccc(Cl)cc1)NCCCCCN1CCN(C(=O)C=Cc2ccc(Cl)c(Cl)c2)CC1`, the values for the growth inhibition in test [1] and in test [4] were 0% and 92% (active), respectively. Moreover, the inhibition in test [2] is 30%; in test [3], 5%. In addition, the outcome in test [5], in test [6], in test [7] and in test [8] was inactive.
For the molecule `COc1ccc(-c2cnc(N)c(-c3nc4ccc(Br)cc4[nH]3)c2)cc1`, the growth inhibition in test [1] is 3%; in test [4], 100% (active). Also, the results for the inhibition in test [2] and in test [3] were 42% and 2%, respectively. Besides, the result in test [5], in test [6], in test [7] and in test [8] was inactive.
`Cc1ccc(NC(=O)Nc2ccc(Cn3ncc(N4CCCNCC4)c(Cl)c3=O)cc2)cc1`: the growth inhibition was 13% in test [1] and 84% (active) in test [4]. The inhibition is 35% in test [2] and -1% in test [3]. Also, the result in test [5], in test [6], in test [7] and in test [8] was inactive.
In the case of `COc1ccc2nccc([C@@H](O)CN3CCC(NCc4nc5ccccc5s4)CC3)c2c1`, the growth inhibition is 5% in test [1] and 93% (active) in test [4]. The inhibition in test [2] is 8%; in test [3], -3%. The outcome in test [5], in test [6], in test [7] and in test [8] was inactive.
On to `O=C(CSc1n[nH]c(-c2ccccc2Br)n1)c1c[nH]c2ccccc12`, for which the growth inhibition in test [1] is 95% (active); in test [4], 100% (active). Also, the results for the inhibition in test [2] and in test [3] were 7% and -6%, respectively. In addition, the outcome in test [5], in test [6], in test [7] and in test [8] was inactive.
Turning to `c1ccc2sc(Sc3ncnc4sccc34)nc2c1`, the growth inhibition in test [1] and in test [4] was 100% (active) each time. For the same molecule, the inhibition in test [2] was 7%; in test [3], 2%. The outcome in test [5], in test [6], in test [7] and in test [8] was inactive.
As for `O=C(NC1CCN(Cc2ccsc2)CC1)c1ccc(-c2cccc(C(F)(F)F)c2)s1`, the values for the growth inhibition in test [1] and in test [4] were 3% and 88% (active), respectively. The inhibition in test [2] was 48%; in test [3], -2%. Besides, the outcome in test [5], in test [6], in test [7] and in test [8] was inactive.
In the case of `COc1ccc(OC)c(C=NNc2nc3ccccc3[nH]2)c1`, the growth inhibition was 28% in test [1] and 99% (active) in test [4]. For the same molecule, the inhibition in test [2] is -6%; in test [3], 7%. Further, the outcome in test [5], in test [6], in test [7] and in test [8] was inactive.
Regarding `O=C(/C=C/c1ccc(Cl)c(Cl)c1)N1CCC(CNCc2cccc3cc[nH]c23)CC1`, the growth inhibition was 14% in test [1] and 85% (active) in test [4]. Also, the values for the inhibition in test [2] and in test [3] were 1% and -2%, respectively. Further, the result in test [5], in test [6], in test [7] and in test [8] was inactive.
As to `N#Cc1cccc(C(=O)Nc2ccc(-c3cccc(CN4CCCC4)c3)cc2)c1`, the growth inhibition in test [1] is 79% (active); in test [4], 101% (active). Besides, the inhibition in test [2] was 15%; in test [3] it was 2%. Further, the result in test [5], in test [6], in test [7] and in test [8] was inactive.
On to `Clc1ccc(OCc2ccccc2)c(Cc2ccc(-c3nc4ccncc4[nH]3)o2)c1`, for which the growth inhibition in test [1] is 6%; in test [4], 99% (active). Further, the values for the inhibition in test [2] and in test [3] were 2% and -2%, respectively. Further, the outcome in test [5], in test [6], in test [7] and in test [8] was inactive.
With `Cc1ccc(Nc2nc(NN=Cc3cc4c(cc3Br)OCO4)nc(Nc3ccc([N+](=O)[O-])cc3)n2)cc1C`, the growth inhibition in test [1] was 89% (active); in test [4], 100% (active). Besides, the inhibition in test [2] was 23%; in test [3], -2%. Also, the result in test [5], in test [6], in test [7] and in test [8] was inactive.
Regarding `Nc1ncc(-c2ccsc2)c2ccc(-c3cc(NCc4ccccc4)ncn3)cc12`, the growth inhibition in test [1] was 86% (active); in test [4] it was 101% (active). In addition, the figures for the inhibition in test [2] and in test [3] were 0% and 3%, respectively. Further, the result in test [5], in test [6], in test [7] and in test [8] was inactive.

For orientation: inhibition means the relative decrease from the control value, in per cent.
